Tests used:
[1] = biological target: Leukocyte tyrosine kinase receptor (Homo sapiens) (UniProt P29376); details: at 1 µM;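 also: each value is the mean inhibition of LTK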
[2] = biological target: Tyrosine-protein kinase Lyn (Homo sapiens) (UniProt P07948); details: at 0.1 µM
[3] = biological target: Tyrosine-protein kinase Lyn (Homo sapiens) (UniProt P07948); details: at 1 µM
[4] = biological target: Tyrosine-protein kinase Lyn (Homo sapiens) (UniProt P07948); details: at 0.1 µM; remark: listed apart in the source
[5] = biological target: Tyrosine-protein kinase Lyn (Homo sapiens) (UniProt P07948); details: at 1 µM; remark: listed apart in the source
[6] = biological target: T1, Tyrosine-protein kinase Mer (Homo sapiens) (UniProt Q12866); details: at 0.1 µM
T1 sequence (whole entry): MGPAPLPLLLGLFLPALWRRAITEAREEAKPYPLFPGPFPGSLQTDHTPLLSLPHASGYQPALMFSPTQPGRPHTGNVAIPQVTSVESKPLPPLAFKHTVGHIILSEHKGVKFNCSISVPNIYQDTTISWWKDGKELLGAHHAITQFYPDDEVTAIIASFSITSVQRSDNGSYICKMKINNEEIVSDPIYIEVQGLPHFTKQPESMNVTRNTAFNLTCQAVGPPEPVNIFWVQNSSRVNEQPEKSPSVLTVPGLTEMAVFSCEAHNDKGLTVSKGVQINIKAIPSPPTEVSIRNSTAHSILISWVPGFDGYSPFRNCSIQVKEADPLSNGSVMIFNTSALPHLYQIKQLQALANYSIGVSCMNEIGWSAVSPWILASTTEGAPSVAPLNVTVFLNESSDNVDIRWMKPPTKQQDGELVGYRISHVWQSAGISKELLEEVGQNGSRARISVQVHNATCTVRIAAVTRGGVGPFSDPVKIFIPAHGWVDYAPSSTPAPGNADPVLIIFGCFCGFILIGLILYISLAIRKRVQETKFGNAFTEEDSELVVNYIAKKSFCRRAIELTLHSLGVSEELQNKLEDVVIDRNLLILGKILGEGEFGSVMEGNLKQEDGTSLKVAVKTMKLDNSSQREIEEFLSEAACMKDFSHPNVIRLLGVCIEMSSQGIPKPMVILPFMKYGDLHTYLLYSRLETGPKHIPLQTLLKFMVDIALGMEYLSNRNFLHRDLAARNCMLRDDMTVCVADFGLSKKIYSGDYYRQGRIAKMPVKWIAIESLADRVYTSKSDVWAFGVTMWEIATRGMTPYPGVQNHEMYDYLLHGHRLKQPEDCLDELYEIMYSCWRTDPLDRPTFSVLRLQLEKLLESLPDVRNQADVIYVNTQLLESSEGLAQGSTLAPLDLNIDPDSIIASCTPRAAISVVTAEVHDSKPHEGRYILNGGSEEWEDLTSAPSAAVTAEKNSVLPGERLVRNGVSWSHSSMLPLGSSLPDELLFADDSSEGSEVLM

[7] = biological target: T1, Tyrosine-protein kinase Mer (Homo sapiens); details: at 1 µM
[8] = biological target: Hepatocyte growth factor receptor (Homo sapiens) (UniProt P08581); details: at 0.1 µM
Sequence of Hepatocyte growth factor receptor (Homo sapiens) (P08581 whole entry): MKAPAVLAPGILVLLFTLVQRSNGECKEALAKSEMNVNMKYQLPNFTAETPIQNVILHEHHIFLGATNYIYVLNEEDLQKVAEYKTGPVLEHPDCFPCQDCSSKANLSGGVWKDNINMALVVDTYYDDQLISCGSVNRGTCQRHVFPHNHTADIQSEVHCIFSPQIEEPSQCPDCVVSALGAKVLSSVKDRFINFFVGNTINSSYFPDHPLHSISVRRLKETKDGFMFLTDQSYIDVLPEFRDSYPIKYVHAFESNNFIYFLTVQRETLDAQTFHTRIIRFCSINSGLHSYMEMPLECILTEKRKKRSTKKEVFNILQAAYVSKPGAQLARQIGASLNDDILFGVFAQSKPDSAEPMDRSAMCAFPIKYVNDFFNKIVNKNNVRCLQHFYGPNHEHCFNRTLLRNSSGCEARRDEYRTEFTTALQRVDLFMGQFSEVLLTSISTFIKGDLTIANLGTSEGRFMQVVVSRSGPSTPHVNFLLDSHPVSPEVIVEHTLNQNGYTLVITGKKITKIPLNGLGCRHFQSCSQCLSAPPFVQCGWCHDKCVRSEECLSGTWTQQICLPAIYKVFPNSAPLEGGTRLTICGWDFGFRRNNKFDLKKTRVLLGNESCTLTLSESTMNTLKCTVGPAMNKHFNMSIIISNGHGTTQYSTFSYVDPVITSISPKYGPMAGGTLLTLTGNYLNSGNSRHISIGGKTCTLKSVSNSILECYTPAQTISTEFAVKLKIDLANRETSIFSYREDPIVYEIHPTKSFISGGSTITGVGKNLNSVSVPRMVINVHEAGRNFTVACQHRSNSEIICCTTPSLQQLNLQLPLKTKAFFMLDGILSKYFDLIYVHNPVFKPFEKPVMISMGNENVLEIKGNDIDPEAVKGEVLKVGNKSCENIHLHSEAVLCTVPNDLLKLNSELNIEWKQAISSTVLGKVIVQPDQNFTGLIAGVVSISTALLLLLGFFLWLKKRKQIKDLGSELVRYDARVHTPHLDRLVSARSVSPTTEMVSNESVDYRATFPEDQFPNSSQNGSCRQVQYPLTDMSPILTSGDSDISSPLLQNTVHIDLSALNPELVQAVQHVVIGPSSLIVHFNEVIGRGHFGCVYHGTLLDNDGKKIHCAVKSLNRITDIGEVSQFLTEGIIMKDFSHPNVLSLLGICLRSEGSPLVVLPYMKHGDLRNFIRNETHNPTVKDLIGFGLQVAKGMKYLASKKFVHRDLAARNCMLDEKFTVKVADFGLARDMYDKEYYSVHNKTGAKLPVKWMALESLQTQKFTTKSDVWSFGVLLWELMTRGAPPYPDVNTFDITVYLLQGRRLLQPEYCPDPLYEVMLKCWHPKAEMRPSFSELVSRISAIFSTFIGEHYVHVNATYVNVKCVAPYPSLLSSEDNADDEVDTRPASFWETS

[9] = biological target: Hepatocyte growth factor receptor (Homo sapiens) (UniProt P08581); details: at 1 µM
[10] = biological target: T2, Muscle, skeletal receptor tyrosine-protein kinase (Homo sapiens) (UniProt O15146); details: at 0.1 µM
T2 sequence (whole entry): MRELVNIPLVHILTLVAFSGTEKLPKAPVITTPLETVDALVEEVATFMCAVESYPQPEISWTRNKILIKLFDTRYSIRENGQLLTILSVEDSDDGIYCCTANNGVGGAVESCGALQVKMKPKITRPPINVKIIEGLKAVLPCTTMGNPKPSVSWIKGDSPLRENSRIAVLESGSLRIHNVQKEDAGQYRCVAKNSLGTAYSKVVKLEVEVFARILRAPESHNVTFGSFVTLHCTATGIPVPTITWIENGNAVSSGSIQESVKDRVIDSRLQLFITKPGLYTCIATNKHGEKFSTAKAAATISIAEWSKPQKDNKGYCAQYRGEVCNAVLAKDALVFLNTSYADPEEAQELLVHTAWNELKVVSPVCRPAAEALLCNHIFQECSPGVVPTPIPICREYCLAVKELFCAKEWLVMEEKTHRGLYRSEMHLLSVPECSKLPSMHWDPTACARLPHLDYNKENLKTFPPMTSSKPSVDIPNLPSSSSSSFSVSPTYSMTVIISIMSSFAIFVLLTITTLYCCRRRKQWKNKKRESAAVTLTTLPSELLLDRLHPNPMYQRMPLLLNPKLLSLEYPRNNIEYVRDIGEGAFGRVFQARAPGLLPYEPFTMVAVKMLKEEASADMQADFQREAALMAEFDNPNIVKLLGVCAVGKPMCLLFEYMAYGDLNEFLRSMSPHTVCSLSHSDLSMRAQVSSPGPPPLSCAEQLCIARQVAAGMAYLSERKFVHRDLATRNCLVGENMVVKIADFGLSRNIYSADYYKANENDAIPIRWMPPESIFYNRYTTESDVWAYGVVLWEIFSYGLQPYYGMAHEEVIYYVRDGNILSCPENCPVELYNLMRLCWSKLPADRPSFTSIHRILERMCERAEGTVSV

[11] = biological target: T2, Muscle, skeletal receptor tyrosine-protein kinase (Homo sapiens); details: at 1 µM
[12] = biological target: Platelet-derived growth factor receptor alpha (Homo sapiens) (UniProt P16234); details: at 0.1 µM
Sequence of Platelet-derived growth factor receptor alpha (Homo sapiens) (P16234 whole entry): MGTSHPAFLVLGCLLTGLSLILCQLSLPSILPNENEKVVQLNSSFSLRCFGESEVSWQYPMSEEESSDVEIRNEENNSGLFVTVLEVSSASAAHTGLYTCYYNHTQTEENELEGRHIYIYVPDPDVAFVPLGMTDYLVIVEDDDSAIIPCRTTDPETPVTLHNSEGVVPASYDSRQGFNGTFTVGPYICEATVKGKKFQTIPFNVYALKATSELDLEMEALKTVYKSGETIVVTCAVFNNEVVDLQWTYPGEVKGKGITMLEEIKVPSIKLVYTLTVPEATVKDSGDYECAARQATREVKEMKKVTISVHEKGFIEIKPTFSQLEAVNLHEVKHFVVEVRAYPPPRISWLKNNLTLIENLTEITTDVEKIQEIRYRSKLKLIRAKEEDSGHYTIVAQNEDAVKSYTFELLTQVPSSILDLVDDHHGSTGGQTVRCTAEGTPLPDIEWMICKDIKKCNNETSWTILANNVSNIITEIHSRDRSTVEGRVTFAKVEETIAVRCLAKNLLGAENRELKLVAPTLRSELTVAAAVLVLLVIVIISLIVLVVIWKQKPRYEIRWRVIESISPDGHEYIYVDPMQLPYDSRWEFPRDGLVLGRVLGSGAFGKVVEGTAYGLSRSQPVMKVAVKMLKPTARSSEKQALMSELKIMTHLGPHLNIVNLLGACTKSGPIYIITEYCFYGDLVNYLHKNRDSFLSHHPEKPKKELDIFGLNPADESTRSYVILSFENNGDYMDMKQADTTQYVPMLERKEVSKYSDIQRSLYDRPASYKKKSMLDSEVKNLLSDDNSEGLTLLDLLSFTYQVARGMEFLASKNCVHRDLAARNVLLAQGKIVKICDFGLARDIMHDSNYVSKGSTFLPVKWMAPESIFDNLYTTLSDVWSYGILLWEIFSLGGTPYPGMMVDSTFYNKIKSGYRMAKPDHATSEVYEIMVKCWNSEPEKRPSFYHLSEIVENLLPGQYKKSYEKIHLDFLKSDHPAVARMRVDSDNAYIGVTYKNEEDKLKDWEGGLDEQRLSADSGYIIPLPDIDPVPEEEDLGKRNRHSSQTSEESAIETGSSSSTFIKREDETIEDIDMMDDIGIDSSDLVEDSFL

[13] = biological target: Platelet-derived growth factor receptor alpha (Homo sapiens) (UniProt P16234); details: at 1 µM
[14] = tested on: Platelet-derived growth factor receptor alpha (Homo sapiens), P16234 [D842V]; details: at 0.1 µM
[15] = tested on: Platelet-derived growth factor receptor alpha (Homo sapiens), P16234 [D842V]; details: at 1 µM
[16] = tested on: Platelet-derived growth factor receptor alpha (Homo sapiens), P16234 [T674I]; details: at 0.1 µM
[17] = tested on: Platelet-derived growth factor receptor alpha (Homo sapiens), P16234 [T674I]; details: at 1 µM
[18] = tested on: Platelet-derived growth factor receptor alpha (Homo sapiens), P16234 [V561D]; details: at 0.1 µM
Sequence of Platelet-derived growth factor receptor alpha (Homo sapiens), P16234 [V561D] (P16234 whole entry V561D): as the sequence (P16234 whole entry) above, with V561D counted along it

[19] = tested on: Platelet-derived growth factor receptor alpha (Homo sapiens), P16234 [V561D]; details: at 1 µM
[20] = biological target: Platelet-derived growth factor receptor beta (Homo sapiens) (UniProt P09619); details: at 0.1 µM;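 also: reported value is the mean percent inhibition of the kinase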
Sequence of Platelet-derived growth factor receptor beta (Homo sapiens) (P09619 whole entry): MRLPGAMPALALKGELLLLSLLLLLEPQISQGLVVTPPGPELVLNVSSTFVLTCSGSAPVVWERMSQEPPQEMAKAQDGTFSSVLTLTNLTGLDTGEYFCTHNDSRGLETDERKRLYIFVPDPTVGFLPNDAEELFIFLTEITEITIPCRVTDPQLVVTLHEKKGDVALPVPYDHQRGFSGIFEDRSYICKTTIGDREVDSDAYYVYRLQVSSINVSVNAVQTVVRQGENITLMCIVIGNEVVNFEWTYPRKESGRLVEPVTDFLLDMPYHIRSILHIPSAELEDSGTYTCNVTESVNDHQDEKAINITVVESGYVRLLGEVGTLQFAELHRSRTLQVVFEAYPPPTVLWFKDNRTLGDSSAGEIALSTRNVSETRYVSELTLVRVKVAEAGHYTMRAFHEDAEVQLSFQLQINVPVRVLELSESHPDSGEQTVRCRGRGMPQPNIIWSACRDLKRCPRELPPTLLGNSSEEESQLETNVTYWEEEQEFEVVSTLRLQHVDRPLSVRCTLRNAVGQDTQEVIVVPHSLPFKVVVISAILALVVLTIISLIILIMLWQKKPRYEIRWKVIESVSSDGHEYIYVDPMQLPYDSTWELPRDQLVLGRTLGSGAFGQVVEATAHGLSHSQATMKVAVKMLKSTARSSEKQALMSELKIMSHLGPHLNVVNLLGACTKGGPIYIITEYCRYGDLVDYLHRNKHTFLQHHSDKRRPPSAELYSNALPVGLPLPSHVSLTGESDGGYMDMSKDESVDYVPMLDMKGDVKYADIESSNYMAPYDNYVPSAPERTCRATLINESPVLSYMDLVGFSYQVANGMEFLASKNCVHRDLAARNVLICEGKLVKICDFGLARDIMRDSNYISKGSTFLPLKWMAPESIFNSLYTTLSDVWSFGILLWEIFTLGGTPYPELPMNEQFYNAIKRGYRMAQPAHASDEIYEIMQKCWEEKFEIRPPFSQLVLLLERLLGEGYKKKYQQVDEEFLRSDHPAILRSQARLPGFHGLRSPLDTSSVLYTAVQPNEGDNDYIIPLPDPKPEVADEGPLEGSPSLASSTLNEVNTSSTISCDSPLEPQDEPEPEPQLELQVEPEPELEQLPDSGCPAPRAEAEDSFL

SMILES	inhibition [1] [%]	inhibition [2] [%]	inhibition [3] [%]	inhibition [4] [%]	inhibition [5] [%]	inhibition [6] [%]	inhibition [7] [%]	inhibition [8] [%]	inhibition [9] [%]	inhibition [10] [%]	inhibition [11] [%]	inhibition [12] [%]	inhibition [13] [%]	inhibition [14] [%]	inhibition [15] [%]	inhibition [16] [%]	inhibition [17] [%]	inhibition [18] [%]	inhibition [19] [%]	inhibition [20] [%]
CS(=O)(=O)CCN(CC#N)Cc1ccc(-c2ccc3ncnc(Nc4ccc(OCc5cccc(F)c5)c(Cl)c4)c3c2)o1	1.95	2.44	3.17	1.32	1.72	2.77	2.05	7.6	2.64	1.44	1.87	5.88	10.3	1.15	3.78	1.63	5.75	1.15	4.06	4.64
[O-][S+]1CCN(Cc2ccc(-c3ccc4ncnc(Nc5ccc(OCc6ccccc6)c(F)c5)c4c3)o2)CC1	3.33	2.19	5.34	1.2	1.42	42.1	81.8	6.51	0.93	1.44	3.05	3.33	4.2	2.67	1.42	2.19	3.59	0.45	3.92	1.19
COc1cc2ncn(-c3cc(OCc4ccccc4C(F)(F)F)c(C(N)=O)s3)c2cc1OC	4.35	6.12	21.5	3.89	17.4	2.08	9.28	4.37	19.5	11	32.7	47.1	83.5	29.5	79.9	19.1	68	36.6	84.9	45
Cc1cccc(-c2n[nH]cc2-c2ccc3ncccc3n2)n1	0.08	0.89	7.91	0.34	7.01	-0.08	0.84	2.89	-1.62	0.64	2.87	10.7	55.3	18.8	68.7	1.71	0.07	12.3	53	2.42
CN1CCC(C(=O)Nc2n[nH]c3nnc(-c4ccccc4)cc23)CC1	4.51	5.18	4.72	2.24	3.51	1.95	7.11	1.78	3.43	3.93	5.06	5.74	16.5	3.37	3.2	6.86	7.55	7.2	6.38	2.43
COC(=O)Nc1nc2cc(Oc3cccc(NC(=O)Nc4cc(C(F)(F)F)ccc4F)c3)ccc2[nH]1	24.9	7.9	45.9	5.64	41.6	-1.21	-0.14	1	0.32	4.58	32.3	48.6	80.2	2.6	8.72	4.75	37.5	40.7	87.4	11.4
Nc1ncnc2occ(-c3ccc(NC(=O)Nc4cccc(C(F)(F)F)c4)cc3)c12	47.1	19.4	72.2	13.3	67.8	3.32	31.6	3.03	29	72.9	90.2	88.2	93.1	26.5	76.4	79.5	85	95.3	99	69.4
CCn1c(-c2nonc2N)nc2c(C#CC(C)(C)O)nc(CN3CCCC3)cc21	-0.04	-1.54	0.2	-1.39	0.5	-0.28	0.18	5.85	5.28	0.58	4.26	7.83	13.1	3.09	5.71	2.75	0.39	2.19	6.46	3.33
CCN1CCC(CC(=O)Nc2n[nH]c3nc(-c4cccs4)c(Br)cc23)CC1	0.89	0.07	1.67	-0.46	1.82	-0.67	3.05	-0.73	-0.38	0.33	6.39	1.61	5.44	1.12	6.22	-1.25	3.53	2.04	4.21	4.9
COc1ccccc1Nc1ncc(-c2ccccc2)o1	4.49	5.91	8.44	3.58	5.77	0.01	1.66	10.1	1.27	4.33	2.74	14.1	47.5	4.24	6.87	16.9	69.4	35.6	53.5	11.1
Nc1nc(-c2ccccn2)c(-c2ccc3ncccc3n2)s1	2.34	4.59	4.44	2.14	3.06	0.73	4.5	2.46	9.52	3.99	4.69	5.63	11.4	1.02	1.79	3.45	7.4	-0.56	-1.5	6.46
CCCN1CCC(Oc2cc(Nc3nc(Nc4cccc(F)c4C(N)=O)c4cc[nH]c4n3)c(OC)cc2Cl)CC1	68.8	0	2.61	-0.77	1.89	0.64	2.77	-1.41	-2.15	3.31	8.65	3.93	11.6	0.78	-0.29	2.51	1.04	1.89	4.25	4.35
COc1cc(C)c(NC(=O)CN(C)C)cc1Nc1nc(Nc2cccc(F)c2C(N)=O)c2cc[nH]c2n1	95.6	3.5	1.33	2.46	-0.14	2.47	7.53	3.32	-1.66	5.47	28.9	7.3	16.9	1.18	3.96	0.9	3.29	1.13	10.8	2.12
COc1ccc(-c2nn3ncccc3c2-c2ccnc(Nc3ccc(Cl)c(C(F)(F)F)c3)n2)cc1	2.96	2.95	7.79	2.39	7.64	0.1	0.41	7.55	4.08	2.01	1.1	3.58	7.86	0.96	1.8	3.16	5.2	3.43	3.24	2.18
CCc1cccc(NC(=O)Nc2ccc(Oc3ccc4nc(NC(=O)OC)[nH]c4c3)cc2)c1	0.04	10	20.8	7.66	15.2	2.96	3.11	15.7	27.4	16.2	31.1	88.5	96.8	11.7	20.5	75.7	100	86.6	94.5	40.4
COc1cc2ncn(-c3cc(O[C@H](C)c4ccccc4Cl)c(C(N)=O)s3)c2cc1OC	11.3	6.61	27.9	5.21	23.9	5.63	22.6	4.85	17	29.3	78.2	73.2	100	42.1	88.2	56.5	97.2	50.5	87.3	59.7
COc1cc2ncn(-c3cc(O[C@@H](C)c4ccccc4Cl)c(C(N)=O)s3)c2cc1OC	4.56	6.39	28.6	4.74	22	4.25	10.3	4.76	3.23	2.77	14.1	37.9	73.8	27	77.1	7.94	50	32.4	81.5	29.8
Nc1nc(-c2ccc3c(c2)C(=Cc2cc(Br)c(O)c(Br)c2)C(=O)N3)cs1	17.4	0.87	6.57	0.59	4.62	-0.02	3.29	1.02	4.73	0.81	2.75	2.1	5.96	0.96	2.21	0.36	-0.01	2.02	2.58	1.75
N#Cc1c(NC(=O)c2cccc3ccccc23)sc2c1CCCC2	2.53	4.91	5.68	2.96	3.7	0.86	1.53	3.61	7.33	3.62	4.97	6.56	12.2	4.04	4.85	4.77	9.67	3.45	6.79	3.17
CC(C)=Cc1cccc2c1/C(=N/Nc1ccc(S(N)(=O)=O)cc1)C(=O)N2	11.3	6.78	35.8	5.19	29.9	0.25	3.48	-0.76	19.6	7	36.3	20.3	64.9	12.2	58.5	7.43	46.5	15	62.5	17.4
CCn1c(-c2nonc2N)nc2cnc(Oc3cccc(NC(=O)c4ccc(OCCN5CCOCC5)cc4)c3)cc21	1.51	5.8	4.87	3.05	2.62	1.1	2.56	3.9	7.84	2.09	-1.35	5.93	9.57	1.95	4.64	4.39	9.13	3.13	3.7	2.12

Reference: ChEMBL document CHEMBL1961873, “Compounds: GSK PKIS; Assays: Nanosyn kinase panel” (2012)
